# Screening data from PubChem BioAssay.
# This is a sample that favours compounds with a hit; in the whole collection about 12% have one here.
# AmpC detergent = blocks E. coli AmpC beta-lactamase in detergent assay; P00811; AmpC hydrolysis of nitrocefin, absorbance 480 nm, 0.01% Triton; Potency, µM (titrated, usually from 114 µM), inactives show at the top dose activity change, negative = inhibition, usual class: inhibitors; 370,000 compounds, 0.041% hits;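 note: 0% = no-compound wells and -100% = no-enzyme wells; nearly all actives have a fitted effect of over 25% in size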
# Target sequence (P00811 whole entry, looked up): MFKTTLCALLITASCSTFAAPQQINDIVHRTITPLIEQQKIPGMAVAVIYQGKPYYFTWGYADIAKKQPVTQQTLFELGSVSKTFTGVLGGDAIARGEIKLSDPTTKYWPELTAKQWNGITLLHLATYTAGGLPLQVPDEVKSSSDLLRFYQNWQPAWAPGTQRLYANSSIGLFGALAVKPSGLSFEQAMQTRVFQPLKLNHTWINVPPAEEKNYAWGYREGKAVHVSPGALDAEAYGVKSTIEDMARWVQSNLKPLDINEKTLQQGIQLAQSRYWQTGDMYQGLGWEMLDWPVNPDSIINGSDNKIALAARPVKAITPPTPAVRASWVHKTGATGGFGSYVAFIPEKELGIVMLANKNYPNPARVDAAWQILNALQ
#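 AmpC (5.3 nM in the dispensed reagent) in 20 mM phosphate pH 7.0 with 0.01% (detergent screen) or 0.0001% Triton X-100 was preincubated with compounds for 15 min at room temperature. Nitrocefin was then added from an 800 uM solution, and hydrolysis was followed at 480 nm.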
# Pf growth 48h = inhibits P. falciparum growth in the first generation, 48 h; AID 504832; 310,000 compounds, 5.9% hits; Potency, µM (doses to about 28.7 µM), for the others: top-dose activity change, negative = inhibition, actives largely listed as inhibitors; P. falciparum luciferase growth in erythrocytes, 48 h; note: % is set by controls: 0 for no effect and ±100 for the full control effect
#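 Luciferase-expressing P. falciparum in infected erythrocytes (2% hematocrit, 0.1% parasitemia final) in RPMI 1640/0.5% Albumax were exposed to compound for 48 hours at 37 C, 5% CO2; growth read as luminescence.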
# Pf growth 96h = inhibits malaria parasite growth, 96 h. P. falciparum luciferase reporter growth, 96 h. Potency, µM (titrated, usually from 28.7 µM), for the others: at the highest dose activity change, negative = inhibition, usual class: inhibitors. 320,000 compounds, 6.9% hits; note: % is set by controls: 0 for no effect and ±100 for the full control effect
#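 Two parasite generations (96 h, 37 C, 5% CO2) of compound exposure in infected erythrocytes (0.05% parasitemia, 2% hematocrit). Luciferase-reporter P. falciparum; decreased luminescence indicates inhibited growth, aimed at apicoplast-acting delayed death.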
# SARS PLP yeast = SARS-CoV PLP inhibition in yeast; S. cerevisiae expressing SARS-CoV PLpro, growth rescue; Potency, µM (top dose mostly 32.9 µM), for inactives: at the highest dose activity, positive = growth rescue, most hits filed as activators; 330,000 compounds, 0.19% hits; calls by dose curve; note: 0% is about no effect; nearly all actives have a fitted effect of over 55% in size
# Sm TGR inh = inhibitors of Schistosoma mansoni thioredoxin glutathione reductase; 360,000 compounds, 3% hits; purified TGR, DTNB reduction, TNB absorbance 405 nm; AID 485364; Q962Y6; Potency, µM (series often up to 114 µM), for inactives: at the highest dose activity change, negative = inhibition, usual class: inhibitors; note: % is set by controls: 0 for no effect and ±100 for the full control effect; nearly all actives have a fitted effect of over 60% in size
#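 First, TGR (20 nM dispensed) and NADPH were mixed with compound. Second, a 15 min room-temperature incubation followed. Third, further NADPH and then DTNB were added to start the reaction. Finally, TNB absorbance was monitored kinetically.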
# AmpC no deterg = AmpC beta-lactamase inhibition without detergent. P00811. AmpC nitrocefin hydrolysis, absorbance 480 nm, 0.0001% Triton. Potency, µM (top dose mostly 57.1 µM), for the others: at the highest dose activity change, negative = inhibition, actives largely listed as inhibitors. 330,000 compounds, 0.52% hits. AID 485341;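 note: plate controls were no compound for no effect and no enzyme for full effect; nearly all actives have a fitted effect of over 20% in size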
#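 20 mM phosphate pH 7.0 + 0.01% (detergent screen) or 0.0001% Triton X-100; 5.3 nM AmpC reagent; cpd preinc 15 min RT; nitrocefin (800 uM stock) to start; A480 q20 s × 4 min; Activity was normalised to no-enzyme and no-compound control wells.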
# The depositor's hits bear a star; ? = inconclusive; . = no result shown; [ ] = remark or other dose. Unless noted, calls come from the whole dose curve; as a rule, active = well fitted curve in the direction sought with a large enough effect; inconclusive = small, poorly fitted or top-dose-only effect, or another doubt; inactive = no such curve, though single readings can be large; an effect the other way counts as inactive or inconclusive. Potency is the fitted concentration of half-maximal effect.
SMILES,AmpC detergent,Pf growth 48h,Pf growth 96h,SARS PLP yeast,Sm TGR inh,AmpC no deterg
CCC1Nc2ncnc(N3CCN(c4ccccc4)CC3)c2N(Cc2ccc(C)cc2)C1=O (stereo unspecified),?,?,11.7µM*,1.0%,-31.8%,77.1%
O=C(CSc1n[nH]c(-c2ccccc2Cl)n1)N1CCN(c2ccc(F)cc2)CC1,-7.2%,.,.,.,-2.6%,.
O=C(NCc1ccco1)C(=O)NCC1OCCN1C(=O)c1ccc(Cl)cc1 (stereo unspecified),6.6%,5.3%,-1.4%,0.0%,17.8µM*,-8.8%
C=C(C)COc1ccc(-c2nc(N)nc(C(F)(F)F)c2-c2ccc(OC)cc2)c(O)c1,-4.2%,2.94µM*,2.08µM*,-0.2%,-6.5%,-37.2%
CCCCCCCCNC(=O)/C(C#N)=C/c1ccccc1[N+](=O)[O-],-9.6%,13.1µM*,?,-110.1%,-7.2%,-8.0%
O=C(Nc1c2c(nn1-c1ccc([N+](=O)[O-])cc1)CS(=O)(=O)C2)c1cccs1,-2.5%,?,5.86µM*,-0.3%,1.9%,-15.6%
COc1ccc(Sc2nc3ccccc3n3c(C(F)(F)F)nnc23)cc1,3.3%,1.2%,?,1.7%,6.5%,-8.5%
CCCn1ncc(CN2CCC(C(=O)Nc3cccc(-c4cccc(F)c4)c3)CC2)c1C,?,7.38µM*,?,2.1%,-0.3%,140.7%
CCCCCCSc1ccc(-c2nc3ccc(Cl)cn3c2NC2CCCCC2)cc1,.,.,.,-1.5%,.,-20.2%
O=C(COC(=O)c1ccc(O)cc1)Nc1cccc(S(=O)(=O)NC2=NCCC2)c1,?,?,6.57µM*,-2.3%,-11.4%,-40.7%
CC[C@H]1NC(=O)c2cc(S(N)(=O)=O)c(Cl)cc2N1,.,-16.0%[12.8 µM],-23.1%[12.8 µM],.,.,.
Oc1ccccc1C1=Nc2ncnn2C(c2ccc(F)cc2)C1 (stereo unspecified),0.0%,32.5%,11.7µM*,14.9%,14.1µM*,-31.8%
COCCn1c(=NC(=O)CCS(=O)(=O)c2ccccc2)sc2cc(F)ccc21,2.5%,-12.9%,?,-1.3%,39.8µM*,34.3%
COc1ccccc1CNC(=O)c1ccc2nc(N3CCCCC3)sc2c1,10.8%,.,.,.,19.3%,.
N#Cc1ccc(NC(=O)Cn2cnc([N+](=O)[O-])c2)cc1,?,4.5%,11.7µM*,2.7%,-33.2%,-24.8%
Cc1nn(-c2ccccc2)c(N)c1C(c1ccc(C(C)C)cc1)c1c(C)nn(-c2ccccc2)c1N,-15.0%,10.4µM*,0.0%,2.6%,-3.3%,179.7%
CCc1nnc(NS(=O)(=O)c2ccc(NC(=S)NC(=O)/C=C/c3ccc(F)cc3)cc2)s1,-5.9%,-2.3%,10.4µM*,2.3%,?,-44.4%
Cc1cc2cc(CCNC(=O)c3ccc(C)c([N+](=O)[O-])c3)c(=O)[nH]c2cc1C,-20.8%,-29.1%,?,3.0%,-3.5%,31.0%
C=CCNC(=S)Nc1ccc(C(N)=O)cc1,?,9.3%,19.7%,7.1%,?,-15.5%
CCN(CC)S(=O)(=O)c1ccc(NC(=O)c2ccc(NS(C)(=O)=O)cc2)cc1,0.1%,-17.9%,.,0.8%,0.9%,-54.3%
CCN1C(=C2C(=O)c3ccccc3C2=O)C=Cc2ccccc21,-11.2%,.,9.2%,-5.6%,-25.2%,-7.5%
O=C1c2cccc3c(N4CCOCC4)c([N+](=O)[O-])cc(c23)C(=O)N1c1cccc2ccccc12,1.8%,?,10.4µM*,4.9%,-1.5%,?
CN1/C(=C/c2cccc[n+]2C)Sc2ccccc21,1.7%,1.17µM*,2.5%,-2.2%,-9.8%,-1.9%
O=C(Nc1ccc(Cl)c(S(=O)(=O)N2CCOCC2)c1)c1ccc(Cl)nc1,-17.9%,?,7.38µM*,2.0%,1.5%,-20.2%
O=S(=O)(Nc1cccnc1Cl)c1ccc(F)cc1,-3.2%,-9.8%,-8.4%,-2.3%,7.2%,-3.9%
SMILES,AmpC detergent,Pf growth 48h,Pf growth 96h,SARS PLP yeast,Sm TGR inh,AmpC no deterg
Cc1cccc(-c2noc(-c3ccccc3C(=O)NCc3ccco3)n2)c1,-0.5%,36.5%,34.3%,-2.9%,22.4µM*,-13.9%
COC(=O)C1=C(c2ccc(C(C)=O)cc2)C[C@@H]2CC[C@H]1N2C(=O)N1CCC(C)CC1,-2.3%,13.1µM*,-9.2%,1.0%,-26.5%,124.5%
CCOC(=O)C1=C(C)Nc2sc(C(=O)c3ccc(OC)cc3)c(N)c2C1c1ccc(C(=O)OC)cc1 (stereo unspecified),-9.7%,7.38µM*,5.86µM*,0.7%,-10.1%,?
CCC(=O)Nc1nc2ccccc2n1Cc1ccc(Cl)cc1,1.9%,?,106.1%,-2.0%,0.0%,9.3%
CCCOc1ccc(Cc2c(Cl)nc(SC)nc2OC)cc1,-9.0%,11.8%,-2.0%,-14.5%,0.2%,-21.8%
CCN(CC)c1ccc(/C=C(/C#N)C(=O)NC(C)C)o1,-13.7%,-9.5%,?,-0.7%,.,-14.7%
COc1ccc(-c2nc(CS(=O)CC(=O)NC3CCCCC3C)c(C)o2)cc1 (stereo unspecified),-10.1%,-6.5%,-12.0%,0.2%,?,69.8%
CC(=O)c1ccc(NC(=O)C2CC(=O)N(C(C)C)C2)cc1 (stereo unspecified),-3.2%,5.0%,31.1%,-0.3%,1.2%,-14.1%
COc1ccc(N2CCN(C(=O)c3nc(-c4ccc(Cl)cc4)n4c3CCCCC4)CC2)cc1,20.7%,.,.,.,2.9%,.
COc1ccc(C(=O)NCC(=O)OCC(=O)N2CCC(C)CC2)cc1OC,0.0%,7.4%,1.1%,9.4%,4.8%,-8.5%
CC(NC(=S)NC1CCCCC1)c1ccccc1 (stereo unspecified),-12.9%,?,37.9%,7.2%,5.4%,-21.7%
CCC(=O)Nc1nc2ccccc2n1Cc1ccccc1Cl,0.0%,3.29µM*,2.94µM*,4.3%,6.9%,-0.9%
CCc1nnc(NC(=O)CCC(=O)N2CCN(Cc3ccc(Cl)cc3)CC2)s1,2.9%,?,.,1.7%,-14.3%,90.3%
c1ccc(CCn2c(C3CC3)nc3ccccc32)cc1,4.1%,.,3.29µM*,16.9%,-15.3%,-7.6%
C=CCn1c(Cc2cccs2)nnc1SCC(=O)Nc1ccc(C(=O)OCC)cc1,-9.7%,-47.0%,?,-7.7%,-2.3%,15.6%
CN1CCN(C(c2ccccc2Cl)c2sc3nc(-c4ccco4)nn3c2O)CC1 (stereo unspecified),3.7%,.,.,.,20.1%,.
COc1ccc(-c2nc(-c3ccccc3)c(-c3ccc(F)cc3)[nH]2)c(OC)c1C,11.2%,.,.,.,-2.2%,.
O=C(CSc1nnc(-c2cccnc2)n1Cc1ccco1)Nc1cccc(O)c1,-9.3%,3.0%,6.8%,1.8%,-13.6%,-8.0%
CC12CC3CC(C)(C1)CC(C(=O)NCc1ccncc1)(C3)C2,-5.7%,8.1%,71.8%,3.8%,0.8%,-0.6%
CCN(CC)CCCNc1nc(SC)nc2sc3c(c12)CCN(C)C3,-0.8%,?,?,-2.7%,0.8%,59.5%
